For one sequence, binding signal results are on record in article PMC7862700, “An all-to-all approach to the identification of sequence-specific readers for epigenetic DNA modifications on cytosine”.

Experiment in all cases: DAPPL (digital affinity profiling via proximity ligation, sequencing); 10 mM Tris-HCl pH 7.5, 50 mM NaCl, 1 mM DTT, 4% glycerol, room temperature, 30 min; GST-TFs on glutathione beads, 16-mer random dsDNA library, 0.1% formaldehyde crosslink after washing; high values mean tight binding
Common to all, as to conditions: protein: recombinant; tags: N-terminal GST; dsDNA, one strand shown

In one experiment the target is T1, ELK1 (Homo sapiens, UniProt P19419 1-428).
T1 sequence: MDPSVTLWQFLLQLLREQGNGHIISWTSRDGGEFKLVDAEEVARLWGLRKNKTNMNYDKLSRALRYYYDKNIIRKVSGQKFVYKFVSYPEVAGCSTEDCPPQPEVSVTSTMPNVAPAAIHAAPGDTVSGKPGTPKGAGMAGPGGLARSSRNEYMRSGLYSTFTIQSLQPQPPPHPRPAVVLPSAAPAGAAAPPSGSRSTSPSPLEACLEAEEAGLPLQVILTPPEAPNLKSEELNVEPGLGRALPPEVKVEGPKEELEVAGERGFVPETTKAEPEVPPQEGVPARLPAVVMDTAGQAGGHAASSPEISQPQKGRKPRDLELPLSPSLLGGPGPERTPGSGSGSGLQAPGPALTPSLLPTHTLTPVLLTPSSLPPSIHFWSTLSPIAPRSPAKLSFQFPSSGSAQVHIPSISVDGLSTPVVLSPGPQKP
The essentials:
(§1)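 Sequencing on an Illumina NextSeq500 followed washing, crosslinking with 0.1% formaldehyde, proximity ligation (BsaI/T4 ligase, 1 h, 37 °C) and PCR amplification of pools that had been incubated for 30 min at room temperature with 200 nmole of a random double-stranded 16-mer DNA library in Tris/NaCl/DTT/glycerol buffer. Each pool held DNA-barcoded human transcription factors, expressed in yeast as GST fusions and captured on glutathione beads, plus a tag-only sample. Binding signal is a hexamer's read frequency for a factor divided by its frequency in the tag-only sample.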

The target in a further experiment is T2, GABPA (Homo sapiens, UniProt Q06546 1-454).
T2 sequence: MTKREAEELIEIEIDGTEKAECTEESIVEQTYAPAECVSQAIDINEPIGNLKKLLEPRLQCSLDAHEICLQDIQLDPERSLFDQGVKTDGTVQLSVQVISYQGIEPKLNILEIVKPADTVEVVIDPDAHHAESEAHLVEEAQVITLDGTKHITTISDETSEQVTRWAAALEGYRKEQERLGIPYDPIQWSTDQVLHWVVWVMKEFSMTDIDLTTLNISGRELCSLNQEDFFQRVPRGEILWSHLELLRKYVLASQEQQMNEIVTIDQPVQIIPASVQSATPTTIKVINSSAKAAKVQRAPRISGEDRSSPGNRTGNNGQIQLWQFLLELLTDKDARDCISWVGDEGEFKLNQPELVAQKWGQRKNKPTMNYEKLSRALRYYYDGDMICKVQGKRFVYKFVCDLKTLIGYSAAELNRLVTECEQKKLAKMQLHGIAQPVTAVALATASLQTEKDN
Put shortly: as §1

The target of another experiment is T3, ERG (Homo sapiens, UniProt P11308 1-479).
T3 sequence: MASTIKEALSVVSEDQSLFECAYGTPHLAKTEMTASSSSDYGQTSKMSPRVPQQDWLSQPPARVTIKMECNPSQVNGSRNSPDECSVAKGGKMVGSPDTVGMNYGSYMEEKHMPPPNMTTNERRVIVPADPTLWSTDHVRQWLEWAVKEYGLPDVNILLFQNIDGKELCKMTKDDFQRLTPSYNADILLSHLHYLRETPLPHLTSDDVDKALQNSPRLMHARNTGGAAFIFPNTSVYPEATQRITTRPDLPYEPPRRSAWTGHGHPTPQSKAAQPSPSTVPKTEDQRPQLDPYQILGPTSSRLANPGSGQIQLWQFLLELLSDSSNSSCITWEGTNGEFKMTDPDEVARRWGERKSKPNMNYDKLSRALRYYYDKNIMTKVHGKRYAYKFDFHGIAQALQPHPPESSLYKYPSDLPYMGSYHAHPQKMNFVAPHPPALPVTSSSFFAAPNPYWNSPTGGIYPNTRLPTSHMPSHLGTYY
The essentials: as §1

Another experiment has as its target ELF1 (Homo sapiens, UniProt P32519 1-619). Put shortly:
as §1

A further experiment addresses T4, EHF (Homo sapiens, UniProt Q9NZC4 1-300).
T4 sequence: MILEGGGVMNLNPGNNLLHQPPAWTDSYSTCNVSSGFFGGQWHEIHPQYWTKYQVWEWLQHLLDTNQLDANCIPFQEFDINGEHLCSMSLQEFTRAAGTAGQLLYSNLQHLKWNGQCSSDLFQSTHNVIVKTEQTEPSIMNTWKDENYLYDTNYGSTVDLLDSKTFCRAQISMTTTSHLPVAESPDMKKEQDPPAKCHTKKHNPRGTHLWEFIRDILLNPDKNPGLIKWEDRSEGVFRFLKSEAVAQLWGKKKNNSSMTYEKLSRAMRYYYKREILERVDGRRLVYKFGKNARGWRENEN
The essentials:
as §1

Another experiment deals with SPIB (Homo sapiens, UniProt Q01892 1-262). The essentials:
as §1

The next experiment has as its target T5, ELK3 (Homo sapiens, UniProt P41970 1-407).
T5 sequence: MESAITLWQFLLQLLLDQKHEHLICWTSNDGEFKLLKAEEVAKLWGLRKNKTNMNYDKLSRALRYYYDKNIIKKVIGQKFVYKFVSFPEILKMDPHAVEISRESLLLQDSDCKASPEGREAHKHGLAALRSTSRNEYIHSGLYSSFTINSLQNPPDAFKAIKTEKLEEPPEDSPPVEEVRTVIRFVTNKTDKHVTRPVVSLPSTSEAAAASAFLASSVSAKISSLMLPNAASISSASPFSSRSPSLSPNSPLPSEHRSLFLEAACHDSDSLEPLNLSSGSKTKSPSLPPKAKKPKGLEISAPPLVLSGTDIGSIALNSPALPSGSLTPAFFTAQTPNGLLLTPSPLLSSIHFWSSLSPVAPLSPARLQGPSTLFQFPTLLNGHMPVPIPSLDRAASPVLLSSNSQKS
The essentials: as §1

Another experiment addresses ETV5 (Homo sapiens, UniProt P41161 1-510). The essentials: as §1
In a further experiment the target is T6, SPIC (Homo sapiens, UniProt Q8N5J4 1-248).
T6 sequence: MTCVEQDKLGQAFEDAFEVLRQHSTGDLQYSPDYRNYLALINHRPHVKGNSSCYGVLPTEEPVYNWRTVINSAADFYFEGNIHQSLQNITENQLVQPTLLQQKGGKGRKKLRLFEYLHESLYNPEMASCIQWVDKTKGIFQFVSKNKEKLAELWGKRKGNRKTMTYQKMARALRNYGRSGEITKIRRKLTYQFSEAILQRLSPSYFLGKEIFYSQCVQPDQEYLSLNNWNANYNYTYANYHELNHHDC
The essentials: as §1

The next experiment concerns the target ELF4 (Homo sapiens, UniProt Q99607 1-663). The essentials:
as §1

Sequence of ETV5 (P41161 whole entry): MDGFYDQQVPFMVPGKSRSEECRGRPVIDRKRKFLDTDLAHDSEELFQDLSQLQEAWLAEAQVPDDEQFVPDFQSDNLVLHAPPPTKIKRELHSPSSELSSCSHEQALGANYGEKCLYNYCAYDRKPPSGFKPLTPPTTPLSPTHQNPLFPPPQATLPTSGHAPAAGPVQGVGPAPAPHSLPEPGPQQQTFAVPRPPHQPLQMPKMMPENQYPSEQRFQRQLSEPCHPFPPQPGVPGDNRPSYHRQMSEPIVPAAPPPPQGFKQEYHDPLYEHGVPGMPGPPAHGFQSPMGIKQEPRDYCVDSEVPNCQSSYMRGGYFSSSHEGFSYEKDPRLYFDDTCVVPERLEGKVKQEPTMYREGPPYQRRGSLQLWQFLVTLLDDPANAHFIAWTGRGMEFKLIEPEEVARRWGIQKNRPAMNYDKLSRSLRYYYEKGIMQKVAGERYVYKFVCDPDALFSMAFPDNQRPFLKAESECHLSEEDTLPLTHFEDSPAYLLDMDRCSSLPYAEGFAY
Sequence of ELF1 (P32519 whole entry): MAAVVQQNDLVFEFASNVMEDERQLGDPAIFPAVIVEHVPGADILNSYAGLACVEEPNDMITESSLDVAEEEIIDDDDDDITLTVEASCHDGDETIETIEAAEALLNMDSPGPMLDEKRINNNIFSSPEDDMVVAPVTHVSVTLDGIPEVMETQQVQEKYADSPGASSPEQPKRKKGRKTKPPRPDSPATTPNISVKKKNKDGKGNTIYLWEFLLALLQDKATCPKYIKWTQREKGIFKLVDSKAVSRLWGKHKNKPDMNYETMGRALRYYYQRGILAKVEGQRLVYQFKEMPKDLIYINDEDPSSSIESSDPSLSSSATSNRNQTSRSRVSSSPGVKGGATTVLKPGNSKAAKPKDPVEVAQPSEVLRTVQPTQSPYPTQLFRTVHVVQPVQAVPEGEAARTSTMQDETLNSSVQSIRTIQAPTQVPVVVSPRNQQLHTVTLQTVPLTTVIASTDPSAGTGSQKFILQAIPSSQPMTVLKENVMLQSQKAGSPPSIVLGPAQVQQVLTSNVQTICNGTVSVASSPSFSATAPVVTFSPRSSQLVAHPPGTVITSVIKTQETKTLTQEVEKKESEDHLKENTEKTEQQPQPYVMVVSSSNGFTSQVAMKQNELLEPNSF
Sequence of SPIB (Q01892 whole entry): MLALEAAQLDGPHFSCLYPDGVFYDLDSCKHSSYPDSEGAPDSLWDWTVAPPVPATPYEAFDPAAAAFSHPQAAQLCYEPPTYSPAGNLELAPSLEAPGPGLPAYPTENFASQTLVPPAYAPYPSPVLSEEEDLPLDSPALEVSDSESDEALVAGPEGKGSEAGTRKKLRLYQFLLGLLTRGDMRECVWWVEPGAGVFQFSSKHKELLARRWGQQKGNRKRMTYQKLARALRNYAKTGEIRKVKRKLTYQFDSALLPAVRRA
Sequence of ELF4 (Q99607 whole entry): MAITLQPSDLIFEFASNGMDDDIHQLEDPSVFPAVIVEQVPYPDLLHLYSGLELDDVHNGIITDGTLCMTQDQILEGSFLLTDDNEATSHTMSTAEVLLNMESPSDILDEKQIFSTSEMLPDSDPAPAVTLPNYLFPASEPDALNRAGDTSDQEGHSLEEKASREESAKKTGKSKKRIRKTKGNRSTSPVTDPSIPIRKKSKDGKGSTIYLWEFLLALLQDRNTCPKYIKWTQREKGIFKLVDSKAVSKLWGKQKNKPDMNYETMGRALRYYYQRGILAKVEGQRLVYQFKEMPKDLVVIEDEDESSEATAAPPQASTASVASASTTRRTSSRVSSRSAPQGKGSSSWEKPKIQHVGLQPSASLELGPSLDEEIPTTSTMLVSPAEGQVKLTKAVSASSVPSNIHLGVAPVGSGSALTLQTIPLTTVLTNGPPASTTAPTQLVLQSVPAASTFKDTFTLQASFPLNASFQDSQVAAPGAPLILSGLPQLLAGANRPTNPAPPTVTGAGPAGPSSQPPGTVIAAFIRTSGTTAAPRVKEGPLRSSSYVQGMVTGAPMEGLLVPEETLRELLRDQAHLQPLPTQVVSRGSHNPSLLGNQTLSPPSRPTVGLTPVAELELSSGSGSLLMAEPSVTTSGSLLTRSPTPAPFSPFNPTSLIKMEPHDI

CAAACA: the binding signal with ELK1 is 1.15 fold enrichment (6-mer frequency, TF over GST control); in the experiment with GABPA, 1.18 fold enrichment (6-mer frequency, TF over GST control); with ERG, 1.18 fold enrichment (6-mer frequency, TF over GST control); in the experiment with ELF1 it was 1.08 fold enrichment (6-mer frequency, TF over GST control); with EHF, 1.09 fold enrichment (6-mer frequency, TF over GST control); in the experiment with SPIB, 1.13 fold enrichment (6-mer frequency, TF over GST control). For the same sequence, the binding signal with ELK3 is 1.17 fold enrichment (6-mer frequency, TF over GST control); with ETV5 it was 1.13 fold enrichment (6-mer frequency, TF over GST control); with SPIC, 1.14 fold enrichment (6-mer frequency, TF over GST control); in the experiment with ELF4, 1.14 fold enrichment (6-mer frequency, TF over GST control).
